These results are taken from PubChem BioAssay.

Structures are written as SMILES. Records with an inconclusive call do not appear. Activity calls are given as the source filed them. Rule as the data show it, unless noted: active = percent of DMSO control GFP below about 86%; inactive = the rest, inconclusive results apart.

What is called inhibition is the change of the read-out against control, counted positive when it falls.

Test [1] in a line: yeast TOR pathway RPL19A-GFP modulators, primary screen, cell-based, S. cerevisiae, multiplex flow cytometry (AID 1862).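 Also: lower values mimic rapamycin by blocking the RPL19A rise seen in DMSO cells.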 As to conditions: S. cerevisiae RPL19A-GFP strain, flow cytometry fluorescence, 3 h; at 10 µM; stronger effect = lower value. Background: In flow cytometry, cells or beads pass a laser one at a time.
Test [2] is described as follows: modulators of MEP2-GFP levels in yeast, primary screen, S. cerevisiae, multiplex flow cytometry (AID 1867;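 active = GFP response, as percent of the DMSO control, above the screen-wide mean plus 3 SD, about 139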;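 also: median GFP channel fluorescence of barcode-gated MEP2-GFP cells measured by flow cytometry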). As to conditions: S. cerevisiae MEP2-GFP strain, 3 h, at 10 µM, stronger effect = higher value, 100% means same as DMSO wells.
Test [3] can be described thus: modulators of CIT2-GFP expression in yeast, primary screen, S. cerevisiae, GFP fusion, multiplex flow cytometry (AID 1870;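 active = percent response above a set limit, the screen-wide mean plus 3 SD, cut at about 130% in these data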;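 also: barcoded CIT2-GFP strain pooled with four other GFP strains with rapamycin as positive control; median GFP fluorescence per well over plate mean of DMSO wells so 100% = DMSO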). Conditions: 3 h, at 10 µM, stronger effect = higher value.
A short description of test [4]: modulators of LAP4-GFP expression in yeast, primary screen, S. cerevisiae, multiplex flow cytometry (AID 1873;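 active = GFP signal, as percent of the solvent control, above the screen mean plus 3 SD, about 149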). As to conditions: 3 h, at 10 µM, stronger effect = higher value.
Test [5] is described as follows: modulators of AGP1-GFP expression in yeast TOR pathway, primary screen, cell-based, multiplex flow cytometry, S. cerevisiae (AID 1887;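 active = GFP signal above the screen-wide mean plus 3 SD, that is over about 124.5% of the solvent control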;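 also: AGP1-GFP fusion strain of S. cerevisiae within a five-strain barcoded multiplex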). As to conditions: 3 h, at 10 µM, stronger effect = higher value.
Test [6] can be described thus: inhibitors of CD8+ T cell-vesicle binding, pilot screen, LFA-1/ICAM-1 modulator project, MLPCN validation set, flow cytometry (AID 2523;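 active = response below a set limit, under 55% cells CD8-positive and vesicle-bound, and CD8 cells' 90th-percentile brightness under 279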;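 as to vesicle binding response: mean PE anti-B7-1 fluorescence of CD8+ cells relative to row control; 100% = QL9-loaded vesicles with DMSO vehicle in the same plate row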). As to conditions: 2C mouse CD8+ T cells, at 7 µM, stronger effect = lower value; double positive events: measured here: CD8+/vesicle+ event percentage.
For test [7], the target named is Integrin beta-1 (Homo sapiens) + Integrin alpha-4 (Homo sapiens) (UniProt P13612+P05556). In words: inhibition of HUTS-21 binding to VLA-4, pilot screen, VLA-4 allosteric modulator project, U937 cells, HUTS-21 mAb, flow cytometry, validation set (AID 2674;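 active = inhibition above 50%, about 3 SD of the validation set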;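 also: antibody binding induced by the VLA-4 ligand LDV present at three times its Kd; 0% = LDV ligand with antibody and no compound and 100% = antibody without LDV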). As to conditions: HUTS-21 LIBS mAb binding, at 6.7 µM, stronger effect = higher value, binding induced by LDV ligand.
Test [8] can be described thus: superoxide lowering in aged yeast cells, pilot screen, validation compound set (AID 2706;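 active = superoxide response below 65% of plate, a cut near 3 SD across the whole screen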;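 also: yeast exposed to compound for one week at 30 degrees C before staining; 100% = mean of all compound wells on the same plate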). As to conditions: S. cerevisiae aging, superoxide DHE fluorescence; at 10 µM; stronger effect = lower value.
Test [9] deals with Beta-adrenergic receptor kinase 1 (Homo sapiens) (UniProt P25098). In words: GRK2 binders displacing RNA aptamer, biochemical, validation, human GRK2, bead flow cytometry (AID 488806;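 active = aptamer binding inhibition above 30%, about 3 SD of noise from non-fluorescent compounds; inactive = inhibition at or below 30%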). Conditions: bead-bound GRK2, FAM-aptamer displacement, at 10 µM, stronger effect = higher value.
Test [10] has as its target Beta-2 adrenergic receptor (Homo sapiens) (UniProt P07550). Briefly: beta2AR agonists driving receptor internalization, pilot screen, cell-based, FAP fluorogen, flow cytometry, validation set (AID 504459;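 active = percent response above 42, roughly 3 SD of non-fluorescent test compounds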;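 also: agonist-driven loss of surface beta2AR via internalization measured by FAP dye flow cytometry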). As to conditions: Am2.2-beta2AR cells, FAP surface receptor flow cytometry; at 10 µM; stronger effect = higher value.
In test [11] the target is AP-2 complex subunit beta (Homo sapiens) (UniProt P63010). In words: inhibitors of arrestin peptide binding to AP2, pilot screen, biochemical, validation set, GST-AP2 beads, flow cytometry (AID 504541;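 active = inhibition above 54%, about 3 SD of non-fluorescent compounds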;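 also: AP2 carries R879A mutation and is captured from E. coli lysate; bead-bound FITC arrestin peptide fluorescence measuring arrestin peptide binding to AP2; 0% = DMSO wells and 100% = excess unlabeled arrestin peptide control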). As to conditions: FITC arrestin peptide, at 10 µM, stronger effect = higher value, AP2 beta2 appendage fragment, R879A mutant.
Test [12] can be described thus: yeast V-ATPase proton transport modulators, S. cerevisiae, pHLuorin, HTS validation (AID 504600; in the data active = response above about 15%;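 also: plate controls were DMSO for no effect and reference compound for full effect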). As to conditions: S. cerevisiae pHLuorin cytosolic pH, at 10 µM, stronger effect = higher value.
Test [13] concerns anti-desmoglein-3 scFv antibody binding to human DSG3. Briefly: inhibitors of anti-DSG3 scFv binding to DSG3, pilot screen, biochemical, validation compound set, bead-based, flow cytometry (AID 588368;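 active = binding below the plate cutoff, the plate median minus 3 SD, with a reading above zero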;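 also: signal is the median channel fluorescence of bead-bound GFP antibody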). As to conditions: Protein G beads, DSG3-Fc, scFv-GFP binding, at 10 µM, stronger effect = lower value.
Test [14] is described as follows: inhibitors of fungal efflux pumps CDR1, CDR2, MDR1, pilot screen, validation compound set, multiplex, phenotypic (AID 588506;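 active = efflux inhibition above 0.42, the validation set average plus 4 SD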;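 also: Nile Red retained in cells so higher fluorescence means more efflux inhibition; 0 = negative control wells and 1 = enniatin B 25 µM full block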). As to conditions: S. cerevisiae pump-expressing triplex, Nile Red efflux flow cytometry; at 10 µM; stronger effect = higher value; the pumps come from Candida albicans.
In test [15] the target is ATP-binding cassette sub-family B member 6 (Homo sapiens) (UniProt Q9NP58). Briefly: ABCB6 transporter inhibitors, pilot screen, K562-ABCB6 cells, flow cytometry, validation set (AID 588550;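 active = inhibition above the screen-wide mean plus 3 SD, about 51%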;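 also: 0% = DMSO wells and 100% = benzethonium chloride 70 µM positive control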). As to conditions: K562-ABCB6 porphyrin accumulation, 1 h, at 10 µM, stronger effect = higher value.
Test [16] is described as follows: promoters of myeloid differentiation in arrested cells, primary screen, cell-based, GFP/MAC1 double positive, flow cytometry, validation set (AID 588685;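 active = differentiation response of at least 50%, scaled between solvent and reference control, from cells with both markers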;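 also: compound exposure lasts four days before antibody staining and flow analysis; 0% = DMSO wells and 100% = 5 µM fulvestrant positive control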). As to conditions: ER-HoxA9 marrow cells, stronger effect = higher value, normalized: vehicle 0, fulvestrant 100.

AP-2 complex subunit beta (Homo sapiens), sequence (P63010 whole entry, looked up, the tested form may be a part, one chain of several): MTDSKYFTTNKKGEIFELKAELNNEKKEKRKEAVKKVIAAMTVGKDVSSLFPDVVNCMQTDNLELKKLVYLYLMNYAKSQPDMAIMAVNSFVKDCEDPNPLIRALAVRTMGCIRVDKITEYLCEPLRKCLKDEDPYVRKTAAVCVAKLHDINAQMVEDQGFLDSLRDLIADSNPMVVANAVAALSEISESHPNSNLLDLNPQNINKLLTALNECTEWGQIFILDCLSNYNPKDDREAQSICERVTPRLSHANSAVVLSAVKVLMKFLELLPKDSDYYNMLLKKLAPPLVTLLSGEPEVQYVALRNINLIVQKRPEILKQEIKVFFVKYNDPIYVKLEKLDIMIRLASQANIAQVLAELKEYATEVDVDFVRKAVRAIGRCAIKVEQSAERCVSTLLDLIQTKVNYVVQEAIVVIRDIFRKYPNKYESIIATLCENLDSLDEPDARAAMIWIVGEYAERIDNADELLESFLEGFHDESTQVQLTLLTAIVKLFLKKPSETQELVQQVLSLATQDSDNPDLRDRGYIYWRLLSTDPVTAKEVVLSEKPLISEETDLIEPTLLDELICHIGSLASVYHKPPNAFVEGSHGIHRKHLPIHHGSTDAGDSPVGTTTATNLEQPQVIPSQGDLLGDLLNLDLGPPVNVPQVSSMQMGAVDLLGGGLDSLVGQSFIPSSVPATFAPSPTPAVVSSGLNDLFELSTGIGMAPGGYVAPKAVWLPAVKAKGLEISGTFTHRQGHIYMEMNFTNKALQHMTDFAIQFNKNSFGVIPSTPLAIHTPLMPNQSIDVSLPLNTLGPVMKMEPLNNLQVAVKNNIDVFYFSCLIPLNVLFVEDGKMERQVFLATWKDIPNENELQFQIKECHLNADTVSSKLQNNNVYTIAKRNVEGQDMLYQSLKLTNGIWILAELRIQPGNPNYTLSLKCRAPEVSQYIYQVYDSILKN
ATP-binding cassette sub-family B member 6 (Homo sapiens), sequence (Q9NP58 whole entry, looked up): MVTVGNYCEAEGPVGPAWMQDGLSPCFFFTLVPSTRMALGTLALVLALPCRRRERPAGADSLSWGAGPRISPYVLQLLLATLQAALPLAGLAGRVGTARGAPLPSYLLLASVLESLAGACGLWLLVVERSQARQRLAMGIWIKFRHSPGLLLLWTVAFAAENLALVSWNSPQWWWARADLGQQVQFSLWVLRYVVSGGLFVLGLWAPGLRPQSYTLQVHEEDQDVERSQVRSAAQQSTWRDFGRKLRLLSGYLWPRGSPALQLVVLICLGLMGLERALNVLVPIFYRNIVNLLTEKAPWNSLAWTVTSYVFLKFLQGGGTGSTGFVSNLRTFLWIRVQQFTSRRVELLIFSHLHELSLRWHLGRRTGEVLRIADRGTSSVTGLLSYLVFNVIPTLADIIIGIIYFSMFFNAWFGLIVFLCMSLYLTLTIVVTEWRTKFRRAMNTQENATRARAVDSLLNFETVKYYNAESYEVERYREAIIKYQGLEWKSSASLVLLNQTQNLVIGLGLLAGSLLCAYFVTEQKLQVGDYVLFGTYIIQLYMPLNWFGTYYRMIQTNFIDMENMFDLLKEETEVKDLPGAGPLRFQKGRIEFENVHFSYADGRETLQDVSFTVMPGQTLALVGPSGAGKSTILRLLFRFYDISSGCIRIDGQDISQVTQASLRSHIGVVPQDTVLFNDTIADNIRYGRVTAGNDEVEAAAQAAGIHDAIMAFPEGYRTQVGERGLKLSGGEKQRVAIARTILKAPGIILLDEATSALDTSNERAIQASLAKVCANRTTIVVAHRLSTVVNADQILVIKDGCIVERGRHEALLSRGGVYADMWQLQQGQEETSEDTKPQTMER
Beta-adrenergic receptor kinase 1 (Homo sapiens), sequence (P25098 whole entry, looked up): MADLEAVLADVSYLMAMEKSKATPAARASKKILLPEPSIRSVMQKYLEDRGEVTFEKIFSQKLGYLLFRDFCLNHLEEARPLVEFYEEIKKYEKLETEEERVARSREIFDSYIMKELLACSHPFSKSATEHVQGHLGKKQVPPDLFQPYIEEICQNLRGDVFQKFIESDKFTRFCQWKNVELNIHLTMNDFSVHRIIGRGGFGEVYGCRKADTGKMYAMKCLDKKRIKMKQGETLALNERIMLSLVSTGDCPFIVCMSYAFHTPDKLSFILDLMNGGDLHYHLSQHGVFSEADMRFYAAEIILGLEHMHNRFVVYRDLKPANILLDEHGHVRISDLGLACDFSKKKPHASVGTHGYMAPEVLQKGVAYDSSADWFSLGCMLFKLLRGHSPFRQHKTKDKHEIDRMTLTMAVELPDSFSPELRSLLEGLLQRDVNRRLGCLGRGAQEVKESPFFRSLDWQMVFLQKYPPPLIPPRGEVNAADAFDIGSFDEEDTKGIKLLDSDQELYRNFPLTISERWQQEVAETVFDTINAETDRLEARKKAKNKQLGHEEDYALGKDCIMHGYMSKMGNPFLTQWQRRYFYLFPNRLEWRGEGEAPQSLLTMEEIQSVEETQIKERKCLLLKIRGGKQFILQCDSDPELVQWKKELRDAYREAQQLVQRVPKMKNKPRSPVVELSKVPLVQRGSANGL
Beta-2 adrenergic receptor (Homo sapiens), sequence (P07550 whole entry, looked up): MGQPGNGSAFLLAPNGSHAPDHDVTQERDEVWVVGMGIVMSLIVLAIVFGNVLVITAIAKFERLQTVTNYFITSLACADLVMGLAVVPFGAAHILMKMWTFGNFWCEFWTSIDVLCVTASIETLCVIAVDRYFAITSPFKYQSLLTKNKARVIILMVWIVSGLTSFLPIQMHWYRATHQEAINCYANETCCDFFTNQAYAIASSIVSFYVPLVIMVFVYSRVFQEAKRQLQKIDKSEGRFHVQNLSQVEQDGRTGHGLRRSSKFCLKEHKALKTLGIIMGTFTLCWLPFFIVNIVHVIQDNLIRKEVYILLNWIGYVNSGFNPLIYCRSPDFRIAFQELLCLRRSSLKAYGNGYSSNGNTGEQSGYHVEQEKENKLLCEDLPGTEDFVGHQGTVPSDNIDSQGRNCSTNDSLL
Integrin beta-1 (Homo sapiens) + Integrin alpha-4 (Homo sapiens), sequence (P05556 whole entry, looked up): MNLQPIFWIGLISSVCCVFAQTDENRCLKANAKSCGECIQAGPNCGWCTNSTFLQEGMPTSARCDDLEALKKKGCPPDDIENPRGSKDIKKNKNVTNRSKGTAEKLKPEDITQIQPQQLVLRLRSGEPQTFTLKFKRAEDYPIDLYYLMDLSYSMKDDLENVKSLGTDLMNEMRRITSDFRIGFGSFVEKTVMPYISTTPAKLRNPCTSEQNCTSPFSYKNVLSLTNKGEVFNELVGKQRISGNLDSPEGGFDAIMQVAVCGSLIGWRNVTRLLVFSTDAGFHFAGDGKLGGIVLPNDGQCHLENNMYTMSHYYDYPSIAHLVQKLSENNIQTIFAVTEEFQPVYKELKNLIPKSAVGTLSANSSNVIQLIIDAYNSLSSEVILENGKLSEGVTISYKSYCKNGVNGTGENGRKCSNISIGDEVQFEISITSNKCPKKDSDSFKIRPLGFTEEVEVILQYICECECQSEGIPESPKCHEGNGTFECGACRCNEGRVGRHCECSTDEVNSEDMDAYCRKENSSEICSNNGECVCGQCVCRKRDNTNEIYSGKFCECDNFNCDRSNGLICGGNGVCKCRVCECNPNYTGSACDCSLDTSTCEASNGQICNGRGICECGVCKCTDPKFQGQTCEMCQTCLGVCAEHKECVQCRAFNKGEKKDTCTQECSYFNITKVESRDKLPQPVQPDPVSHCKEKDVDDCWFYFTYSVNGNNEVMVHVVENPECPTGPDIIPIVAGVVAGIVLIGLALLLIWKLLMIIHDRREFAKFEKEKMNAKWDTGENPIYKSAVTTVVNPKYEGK
Integrin beta-1 (Homo sapiens) + Integrin alpha-4 (Homo sapiens), sequence (P13612 whole entry, looked up): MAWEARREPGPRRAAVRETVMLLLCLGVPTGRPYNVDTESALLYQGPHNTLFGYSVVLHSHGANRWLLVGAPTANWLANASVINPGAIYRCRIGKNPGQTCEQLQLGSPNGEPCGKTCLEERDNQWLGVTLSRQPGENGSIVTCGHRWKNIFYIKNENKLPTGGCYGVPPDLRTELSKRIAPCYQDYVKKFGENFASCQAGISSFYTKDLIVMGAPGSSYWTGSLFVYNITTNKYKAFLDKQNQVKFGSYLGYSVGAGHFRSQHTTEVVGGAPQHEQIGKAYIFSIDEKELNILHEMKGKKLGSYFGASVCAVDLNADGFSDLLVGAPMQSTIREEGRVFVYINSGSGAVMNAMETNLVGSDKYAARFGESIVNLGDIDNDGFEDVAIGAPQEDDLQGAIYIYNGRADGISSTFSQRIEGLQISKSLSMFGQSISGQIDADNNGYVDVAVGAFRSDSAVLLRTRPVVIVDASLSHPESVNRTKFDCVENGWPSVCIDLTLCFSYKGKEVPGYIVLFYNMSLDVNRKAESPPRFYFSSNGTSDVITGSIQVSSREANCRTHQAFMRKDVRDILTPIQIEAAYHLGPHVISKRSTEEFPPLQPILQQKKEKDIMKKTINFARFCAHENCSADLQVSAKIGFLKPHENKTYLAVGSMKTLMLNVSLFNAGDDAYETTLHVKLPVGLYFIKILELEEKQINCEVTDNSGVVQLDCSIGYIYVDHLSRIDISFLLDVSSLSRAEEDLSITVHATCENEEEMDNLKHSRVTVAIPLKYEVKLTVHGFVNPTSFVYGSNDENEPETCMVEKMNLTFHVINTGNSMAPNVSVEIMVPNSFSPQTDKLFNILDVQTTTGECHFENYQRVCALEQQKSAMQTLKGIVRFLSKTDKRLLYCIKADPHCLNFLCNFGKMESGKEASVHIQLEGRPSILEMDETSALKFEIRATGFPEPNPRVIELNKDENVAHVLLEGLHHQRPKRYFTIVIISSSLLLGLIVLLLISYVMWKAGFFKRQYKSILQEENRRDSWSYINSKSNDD

For `CCOC(=O)N1c2ccccc2C=CC1OCC` (stereo not given), the percent of DMSO control GFP in [1] is 103% (inactive). The GFP response vs DMSO in test [2] was 97.7% (inactive); in [4] it was 108% (inactive). In test [3], the percent response of DMSO control was 102% (inactive). Besides, the GFP response, % of DMSO in [5] was 109% (inactive). Moreover, the double positive events in test [6] was 57%. The vesicle binding response in [6] is 109% (inactive). The inhibition in [7] is 2.93% (inactive); in [11], -6.59% (inactive); in test [15], -3% (inactive). In test [8], the superoxide response (% of plate) was 110% (inactive). Moreover, in test [9], the aptamer binding inhibition is 3% (inactive). Moreover, the response is 2.04% (inactive) in [10] and -0.43% (inactive) in test [12]. For the same compound, the binding (% of control) in test [13] was 103% (inactive). The efflux inhibition (fraction of control) in test [14] was -0.29 (inactive). In addition, the differentiation response in test [16] is -13.3% (inactive).

Turning to `CC1(C)Oc2ccc(C#N)cc2[C@@H](N2CCCC2=O)[C@@H]1O`, the percent of DMSO control GFP in test [1] is 97.9% (inactive). Moreover, the values for the GFP response vs DMSO in test [2] and in test [4] were 115% (inactive) and 78.7% (inactive), respectively. Further, in [3], the percent response of DMSO control was 116% (inactive). In addition, the GFP response, % of DMSO in [5] was 99.1% (inactive). The compound also had a double positive events in test [6] of 63%. Also, the vesicle binding response in test [6] was 180% (inactive). Further, the results for the inhibition in test [7], in test [11] and in [15] were 2.58% (inactive), 1.01% (inactive) and 6% (inactive), respectively. In [8], the superoxide response (% of plate) was 93% (inactive). For the same compound, the aptamer binding inhibition in test [9] is -1% (inactive). Moreover, the response in test [10] was -6.3% (inactive); in test [12], 0.27% (inactive). Also, the binding (% of control) in [13] was 100% (inactive). The efflux inhibition (fraction of control) in [14] was -0.09 (inactive). In addition, the differentiation response in test [16] is 0% (inactive).

As to `O=C(O)C1CSC(c2ccc3c(c2)OCO3)N1` (stereo not given), the percent of DMSO control GFP in test [1] is 93.9% (inactive). Besides, the GFP response vs DMSO in test [2] was 121% (inactive); in test [4], 78.7% (inactive). The percent response of DMSO control in test [3] was 101% (inactive). In [5], the GFP response, % of DMSO was 90.3% (inactive). This compound also registered a double positive events in test [6] of 61.8%. Besides, in [6], the vesicle binding response was 197% (inactive). The values for the inhibition in test [7], in test [11] and in test [15] were -7.12% (inactive), -4.96% (inactive) and 9% (inactive), respectively. Besides, the superoxide response (% of plate) in test [8] was 86.1% (inactive). In addition, the aptamer binding inhibition in [9] is 3% (inactive). For the same compound, the response in test [10] is -4.07% (inactive); in [12], 0.02% (inactive). In addition, the binding (% of control) in test [13] was 105% (inactive). The efflux inhibition (fraction of control) in test [14] is -0.2 (inactive). The differentiation response in [16] is -4.91% (inactive).

Consider `Cc1[nH]c2ccccc2c1C(=O)C(=O)NCc1ccco1`, for which the percent of DMSO control GFP in test [1] was 103% (inactive). The GFP response vs DMSO in test [2] is 104% (inactive); in [4], 112% (inactive). Also, in test [3], the percent response of DMSO control is 101% (inactive). Besides, the GFP response, % of DMSO in test [5] was 113% (inactive). This compound yielded a double positive events in [6] of 62%. Besides, in [6], the vesicle binding response is 151% (inactive). Besides, the inhibition is -14.7% (inactive) in [7], 5.02% (inactive) in test [11] and 4% (inactive) in test [15]. Also, in test [8], the superoxide response (% of plate) was 97.1% (inactive). Also, the aptamer binding inhibition in test [9] was 8% (inactive). For the same compound, the figures for the response in test [10] and in test [12] were -22.4% (inactive) and -4.14% (inactive), respectively. For the same compound, in [13], the binding (% of control) is 106% (inactive). In [14], the efflux inhibition (fraction of control) was -0.04 (inactive). Besides, the differentiation response in test [16] was -4% (inactive).

Turning to `O=Cc1ccc(OC(=O)c2cccnc2)cc1`, the percent of DMSO control GFP in test [1] is 101% (inactive). Also, the GFP response vs DMSO was 91.9% (inactive) in [2] and 78.6% (inactive) in test [4]. For the same compound, the percent response of DMSO control in test [3] was 107% (inactive). Moreover, the GFP response, % of DMSO in test [5] is 99.5% (inactive). The same compound gave a double positive events in test [6] of 58.7%. Also, in test [6], the vesicle binding response is 209% (inactive). The values for the inhibition in [7], in [11] and in test [15] were 2.3% (inactive), -1.7% (inactive) and 4% (inactive), respectively. Moreover, the superoxide response (% of plate) in [8] was 98.5% (inactive). Besides, the aptamer binding inhibition in test [9] was 1% (inactive). The figures for the response in test [10] and in test [12] were -10.5% (inactive) and 1.76% (inactive), respectively. Also, in test [13], the binding (% of control) was 93% (inactive). For the same compound, in test [14], the efflux inhibition (fraction of control) was 0.05 (inactive). Further, the differentiation response in [16] is 16.8% (inactive).
